Only some compounds are listed: those with a hit (about 1.8% of all), similar ones and a draw of the others.
AT treatment: candidate therapy for ataxia-telangiectasia | Potency, µM (highest dose often 57.5 µM), without a hit: at the highest dose activation, hits mostly activators | F2112 A-T fibroblasts, KAP-1 phosphorylation AlphaLISA; neocarzinostatin DNA damage 30 min before lysis | actives 0.19% (n = 320,000); also: potency is read from the fitted curve at half-maximal effect; % of control where 0% means no effect; nearly all actives have a fitted effect of over 45% in size
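ATM-like activity read as KAP-1 phosphorylation via AlphaLISA donor/acceptor antibody pairs after lysis and 6 hr at 25C. Cells were ATM-null patient fibroblasts (F2112, hTERT), dosed 60 min, then exposed to the DSB inducer NCS for 30 min.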
KCNH2 WT inh: KCNH2 (human, wildtype) channel inhibition; actives 0.37% (n = 340,000); Q12809; U2OS, BacMam KCNH2, thallium flux FluxOr; hits give low values; activity change, % at 1.84 µM; AID 720551;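 active = maximum activity change below -70%; inconclusive = maximum activity change between -70% and -50%; inactive = maximum activity change above -50%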; also: % is scaled to controls: 0 for no effect and ±100 for the full control effect
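U2OS cells were transduced with wild-type KCNH2 virus (2.03 x 10^8 / mL) for 4 h at room temperature, then cultured overnight at 37 C. Thallium flux was read with FluxOr dye. Rate constants were normalized to DMSO controls.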
ALOX12 inh: blocks human arachidonate 12S-lipoxygenase | purified 12hLO, xylenol orange hydroperoxide absorbance | actives 1.1% (n = 580,000) | Potency, µM (doses to about 108 µM), for the others: at the top dose activity change, negative = inhibition, actives largely listed as inhibitors; also: potency is read from the fitted curve at half-maximal effect; % is scaled to controls: 0 for no effect and ±100 for the full control effect
Target sequence (P18054 whole entry, looked up): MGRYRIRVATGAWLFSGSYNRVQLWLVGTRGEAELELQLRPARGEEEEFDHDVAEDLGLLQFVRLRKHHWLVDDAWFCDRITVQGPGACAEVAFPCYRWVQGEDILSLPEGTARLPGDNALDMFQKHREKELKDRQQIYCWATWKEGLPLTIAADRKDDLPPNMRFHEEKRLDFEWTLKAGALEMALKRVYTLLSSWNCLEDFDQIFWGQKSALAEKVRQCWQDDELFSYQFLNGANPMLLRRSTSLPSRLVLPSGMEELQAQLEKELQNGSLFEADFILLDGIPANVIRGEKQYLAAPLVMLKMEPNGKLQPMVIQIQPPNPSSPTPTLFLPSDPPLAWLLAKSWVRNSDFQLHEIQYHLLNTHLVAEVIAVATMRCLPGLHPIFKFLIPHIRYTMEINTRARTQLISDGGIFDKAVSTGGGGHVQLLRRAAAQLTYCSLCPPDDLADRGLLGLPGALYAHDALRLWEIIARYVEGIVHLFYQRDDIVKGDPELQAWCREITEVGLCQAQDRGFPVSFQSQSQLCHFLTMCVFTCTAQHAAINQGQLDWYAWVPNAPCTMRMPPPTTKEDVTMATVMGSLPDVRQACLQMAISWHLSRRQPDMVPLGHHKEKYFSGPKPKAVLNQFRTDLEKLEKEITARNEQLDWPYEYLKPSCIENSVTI
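Hydroperoxide product was detected by ferrous iron/xylenol orange as the 573 to 405 nm absorbance ratio. Arachidonic acid at 40 uM (final) was turned over for 30 min at room temperature by 150 nM human 12hLO, pH 7.0 Hepes buffer, after 15 min compound preincubation.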
KCNH2 3.1 block: KCNH2 3.1 (human) potassium channel inhibition; U2OS KCNH2 3.1, thallium flux FluxOr; hits give low values; actives 0.95% (n = 340,000); AID 720553; activity change, % (tested at about 1.8 µM);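 active = maximum activity change below -70%; inconclusive = maximum activity change from -70% to -50%; inactive = maximum activity change above -50%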;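 also: thallium influx rate constant from kinetic fluorescence after stimulation buffer; % is scaled to controls: 0 for no effect and ±100 for the full control effect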
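Kinetic fluorescence (2 min after stimulation buffer) measures Tl+ influx through KCNH2 3.1 expressed by viral transduction in U2OS cells; the rate constant is normalized against DMSO controls serving as positive and negative references.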
The depositor's hits bear a star; ? = inconclusive; nt = no result given; [ ] = remark or other dose. Unless noted, calls follow the shape of the dose curve; as a rule, active = well fitted curve in the direction sought with a large enough effect; inconclusive = small, poorly fitted or top-dose-only effect, or another doubt; inactive = no such curve, though single readings can be large; an effect the other way counts as inactive or inconclusive.

SMILES	AT treatment	KCNH2 WT inh	ALOX12 inh	KCNH2 3.1 block
CCC(C(=O)N1CCC(c2n[nH]c(=O)n2Cc2ccc(OC)cc2)CC1)c1ccccc1 (stereo unspecified)	nt	nt	35.5µM*	nt
CCCC(=O)NC(c1ccc(C)cc1)c1ccc2cccnc2c1O (stereo unspecified)	-4.2%	7.4	nt	-8.5
CC(C)CCN1CCCCCCNC(=O)[C@@H]2CCC[C@@H]21	nt	nt	235.0%	nt
COc1ccc(C2=Nc3ccc(C)cc3C(c3ccccc3)N2CC(=O)NN)cc1 (stereo unspecified)	0.0%	-15.7	3.4%	-189.6*
CC1CCCC(C)N1CCCNC(=O)c1ccc2nc(N3CCOCC3)sc2c1 (stereo unspecified)	6.5%	1.1	-2.4%	-5.7
O=C1c2ccccc2C(=O)N1N(c1ccccc1)c1ccccc1	nt	3.8	-7.7%	-40.1
COc1ccc(N2C(=O)CSC23CCN(C(=O)Nc2ccc(C)cc2)CC3)cc1	nt	nt	35.8%	nt
COc1ccc(F)c(CN2CCCC3(CCN(C(=O)C4CCCC4)C3)C2)c1 (stereo unspecified)	nt	nt	-14.7%	nt
Cc1ccc(Sc2oc(/C=C(/C#N)c3nc4ccccc4[nH]3)cc2Br)cc1	nt	nt	-11.8%	nt
CCCCN(CC)CCCNC(=O)c1cn(CC(C)C)c(=O)c2c1c1ccccc1n2C	25.1µM*	4.6	?	1.1
CCCCN(C(=O)C1CC(=O)N(c2ccc3c(c2)OCCO3)C1)c1c(N)n(CC(C)C)c(=O)[nH]c1=O (stereo unspecified)	2.4%	-151.8*	-32.2%	-192.4*
CCN(CC)C(=O)C(C)[C@@H]1CC[C@@]2(C)Cc3sc(NC(=O)C4CC4)nc3[C@@H](C)[C@@H]2[C@H]1O (stereo partly specified)	nt	nt	-0.3%	nt
COc1ccc(/C=C(/NC(=O)c2ccc([N+](=O)[O-])cc2)C(=O)NCCCN(C)C)cc1	-7.2%	-84.1*	-8.6%	?
CN1CCN(CCc2nc3cc(NC(=O)COc4ccccc4)ccc3n2C)CC1	2.2%	1.1	0.3%	-5.9
COc1ccccc1CN(C)CC(O)COc1ccc(-c2ccccc2)cc1 (stereo unspecified)	nt	nt	5.3%	nt
Cc1ccc(S(=O)(=O)Nc2ccc3c(c2)nc(CCN2CCOCC2)n3C)cc1	2.7%	-2.9	-0.6%	6.2
COc1ccc(NC(=O)c2ccc(-c3ccc(-c4noc(C)n4)cc3C)cc2)cc1N1CCN(C)CC1	2.1%	8.3	?	-86.7*
CCOC(=O)C1=C(C)N=C2SC(C)C(=O)N2C1c1ccc(C(=O)OC)cc1 (stereo unspecified)	-1.8%	6.0	0.0%	18.9
CSc1cccc(NC(=O)c2ccc(Cl)cc2I)c1	nt	nt	6.9%	nt
CO/N=C/c1ccc(N2CCN(C(=O)c3ccc(Cl)cc3Cl)CC2)c([N+](=O)[O-])c1	-2.9%	-11.6	-8.0%	-108.7*
CCN(CC)CCN(C(=O)c1ccc2c(c1)CCCC2)c1nc2ccc(F)cc2s1	2.4%	25.6	-1.1%	-13.6
Cc1[nH]c2ccccc2c1C1c2ccccc2C(=O)N1CCC(=O)N1CCN(c2ccccc2)CC1 (stereo unspecified)	nt	nt	6.1%	nt
COCCNc1ncnc2ccc(-c3ccccc3C)cc12	nt	nt	28.2µM*	nt
Cc1cccc(NC(=O)CN(C)C(=O)c2ccc3c(c2)nnn3C)c1	nt	nt	5.8%	nt
O=C(Nc1ccc(-c2noc(/C=C/c3ccccc3)n2)cc1)c1ccc(Br)o1	nt	nt	28.2µM*	nt
SMILES	AT treatment	KCNH2 WT inh	ALOX12 inh	KCNH2 3.1 block
Cc1nn(C)c(C)c1CNC(=O)C1CCc2sc(C(=O)N3CCOCC3)cc2C1 (stereo unspecified)	nt	nt	22.7%	nt
Cc1cc(F)ccc1-c1[nH]nc2ncc(-c3c(C)noc3C)nc12	nt	nt	-6.3%[176 µM]	nt
OCCC1CN(Cc2cccn2-c2ncccn2)CCN1Cc1ccc(F)cc1 (stereo unspecified)	-11.4%	13.5	0.6%	-35.2
Cn1cccc1CN1CCC2(CC1)COc1ccccc1C(=O)N2	nt	nt	56.2µM*	nt
COc1ccccc1CCC(=O)N1CC[C@@H]2[C@@H](CCC(=O)N2CCN)C1	nt	nt	-5.5%	nt
CC(C)(C)N/N=C/c1cc(Cl)cc([N+](=O)[O-])c1O	11.3%	-0.1	15.8µM*	4.9
O=[N+]([O-])c1ccc(CN2CC(N3CCN(CCO)CC3)CS2(=O)=O)cc1 (stereo unspecified)	nt	-1.3	?	-2.3
O=C(NC(CC1CCCCC1)C(=O)O)c1ccccc1 (stereo unspecified)	25.1µM*	8.8	-1.9%	-3.7
Cc1ccc(S(=O)(=O)Nc2ccc3c(c2)nc(CCN2CCCCC2)n3C)cc1	-2.7%	22.1	0.0%	?
CC(=O)Nc1ccc(/C=C2\Sc3ccccc3C2=O)cc1	11.5%	-2.9	3.5%	-10.5
CC1(C)[C@H]2CC[C@@H](CNC(=O)Cc3cccc(Cl)c3)[C@@H]1C2	nt	nt	11.4%[176 µM]	nt
Cc1ccc2c(c1)C(O)(CC(=O)c1ccco1)C(=O)N2 (stereo unspecified)	nt	nt	0.8%	nt
Cc1nn(-c2ccc(Cl)nn2)c2c1C(c1cccc3nccnc13)CC(=O)N2 (stereo unspecified)	nt	nt	-4.3%	nt
O=C1S/C(=C\C=C\c2ccco2)C(=O)N1c1ccc(O)cc1	6.3%	-19.9	39.8µM*	6.1
N#Cc1ccccc1-c1ccc(CN2CCCC2)cc1	nt	nt	-35.3%	nt
Cc1ccc(S(=O)(=O)Nc2ccccc2N=Cc2ccc([N+](=O)[O-])cc2[N+](=O)[O-])cc1	nt	5.5	25.1µM*	9.2
O=C(CCS(=O)(=O)c1cccc2nsnc12)N1CCN(c2cccc(Cl)c2)CC1	nt	nt	8.8%	nt
CCC(=O)N1CCN(c2nc3c(s2)CC(C(=O)NCc2ccccc2)CC3)CC1 (stereo unspecified)	nt	nt	32.7%	nt
CC(C)CCN1CC(Oc2ccc(F)c(F)c2)C1	nt	nt	5.8%[12.5 µM]	nt
O=C(O)CC1S/C(=N\N=C2CCCCCC2)N(c2ccccc2)C1=O (stereo unspecified)	-4.1%	-104.4*	0.0%	14.6
COc1cc(OC)c(NC(=O)c2ccc3c(SCC(=O)O)c4c(nc3c2)CCCC4)cc1Cl	-10.2%	4.0	-19.5%	-104.5*
Cc1ccc(C(=O)N2CCN(c3ccc(NC(=O)COc4ccccc4C)cc3)CC2)cc1	-3.5%	-133.6*	-1.1%	-95.1*
CCc1ccc2cc3c(cc2n1)C(=O)c1ccccc1-3	nt	nt	7.94µM*	nt
O=c1c2cc(F)ccc2sn1-c1ccccc1Cl	nt	-16.6	0.447µM*	-15.1
COc1ccccc1N1CCN(C(=O)c2ccc3c(c2)C(O)CCCCCN3C)CC1 (stereo unspecified)	nt	nt	19.9%	nt
SMILES	AT treatment	KCNH2 WT inh	ALOX12 inh	KCNH2 3.1 block
FC(F)(F)c1cc(-c2ccco2)nc(-n2nc(C(F)(F)F)cc2C2CC2)n1	-0.9%	-8.2	3.7%	-142.7*
Cc1ccccc1OCC(=O)Nc1ccccc1N1CCCCC1	31.6µM*	3.2	2.8%	-28.1
O=C(Nc1ccc(Oc2c(F)c(F)c(F)c(F)c2F)cc1)OC1CCN2Cc3ccccc3N=C12 (stereo unspecified)	0.0%	-83.2*	nt	-100.2*
CCOc1ccc(-c2nc(=S)[nH][nH]2)cc1	nt	4.0	25.1µM*	-5.5
Cn1c(-n2cccc2)c(-c2c(-c3cccc4ccccc34)[nH]c3c2c(=O)[nH]c(=O)n3C)c(=O)[nH]c1=O	nt	nt	17.8µM*	nt
Cc1ccc(/C=C2\CC(C)CC3=C2NC(=S)NC3c2ccc(C)cc2)cc1 (stereo unspecified)	18.2%	3.1	?	-4.5
O=C(c1ccc(-n2cccc2)cc1)N1CCN(Cc2ccccc2)CC1	1.2%	-72.7*	-2.7%	?
COc1ccc(C2=C(O)C(=O)N(CCc3ccccc3)C2c2ccc(C(=O)O)cc2)cc1 (stereo unspecified)	nt	nt	17.8µM*	nt
Oc1c(Br)cc(/C=N/n2c(-c3ccccc3)n[nH]c2=S)c(O)c1Br	-5.7%	-17.8	nt	-8.7
